Data from PubChem BioAssay (NCI).
This is part of a sample that, as a whole, favours compounds with a hit. Of some 83,000 tested, about 20% had one in any assay.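 48-hour exposure, single concentration, 96-well plates; percent growth endpoint where 0 means no net growth. Active: below 10.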 Activity calls are given as the source filed them.

How the values were obtained:
Test in all cases: NCI-60 one-dose screen, 48 h (100 = growth as untreated, 0 = no growth, -100 = all killed)
Details in all cases: 10 µM
SK-MEL-2 melanoma = test system: SK-MEL-2 melanoma
SN12C renal = test system: SN12C renal
UO-31 renal = test system: UO-31 renal
TK-10 renal = test system: TK-10 renal
ACHN renal = test system: ACHN renal
CAKI-1 renal = test system: CAKI-1 renal
A498 renal = test system: A498 renal
CCRF-CEM leukemia = test system: CCRF-CEM leukemia
MOLT-4 leukemia = test system: MOLT-4 leukemia

Measured: growth

CCOC(=O)c1cc(-c2ccccc2)nc(N)n1
inactive: SK-MEL-2 melanoma 110% | SN12C renal 94.6% | UO-31 renal 79.1% | TK-10 renal 127% | ACHN renal 92.7% | CAKI-1 renal 94% | A498 renal 86.5% | CCRF-CEM leukemia 98.7% | MOLT-4 leukemia 108%

COc1nc2c(c(=O)[nH]1)C(c1ccc(Oc3ccnc4cc(Cl)ccc34)c(OC)c1)C=C(c1cc(OC)c(OC)c(OC)c1)N2 (stereo not given)
inactive: SK-MEL-2 melanoma 82.6% | SN12C renal 90.7% | UO-31 renal 74.5% | TK-10 renal 103% | ACHN renal 102% | CAKI-1 renal 94.1% | A498 renal 81.9% | CCRF-CEM leukemia 87.4% | MOLT-4 leukemia 78%

CC(=O)CS(C)(=O)=O
inactive: SK-MEL-2 melanoma 103% | SN12C renal 105% | UO-31 renal 92.4% | TK-10 renal 103% | ACHN renal 106% | CAKI-1 renal 101% | A498 renal 98.8% | CCRF-CEM leukemia 103% | MOLT-4 leukemia 106%

COc1cc(Cn2c(-c3ccccc3)cc3c2-c2oncc2CC3)cc(OC)c1
active: UO-31 renal 9.92% | A498 renal -14.7%
inactive: SK-MEL-2 melanoma 22.3% | SN12C renal 24.3% | TK-10 renal 57.4% | ACHN renal 34.7% | CAKI-1 renal 18% | CCRF-CEM leukemia 11.3% | MOLT-4 leukemia 12.2%

FC(F)(F)c1ccc(-c2cnc(Cl)nc2NCc2cc(C(F)(F)F)cc(C(F)(F)F)c2)cc1
inactive: SN12C renal 12.4% | TK-10 renal 21.8% | CCRF-CEM leukemia 18.8% | MOLT-4 leukemia 21.1%
active: SK-MEL-2 melanoma -21.6% | UO-31 renal -9.98% | ACHN renal 2.83% | CAKI-1 renal 1.18% | A498 renal -4.04%

CCOC(=O)C1=C(Nc2ccc(OC)cc2)C(N)=NC1=N
active: A498 renal 6.8%
inactive: SK-MEL-2 melanoma 44.6% | SN12C renal 57% | UO-31 renal 57.1% | TK-10 renal 59.2% | ACHN renal 46.6% | CAKI-1 renal 54.6% | CCRF-CEM leukemia 15.8% | MOLT-4 leukemia 26%

Nc1ccc(Sc2ccc3c4c2cccc4c(=O)n2c4ccccc4nc32)cc1
active: UO-31 renal 9.28% | CAKI-1 renal 5.9% | MOLT-4 leukemia -6.87%
inactive: SK-MEL-2 melanoma 84.1% | SN12C renal 19.2% | TK-10 renal 78.6% | ACHN renal 22.1% | A498 renal 58.8% | CCRF-CEM leukemia 44.9%

CCc1ccc(-c2nnc(COc3ccc(-c4nc5ccc(C)cc5[nH]4)cc3OC)o2)cc1
inactive: SK-MEL-2 melanoma 104% | SN12C renal 10.7% | UO-31 renal 38.2% | TK-10 renal 55.1% | CAKI-1 renal 30.3% | A498 renal 84.1% | MOLT-4 leukemia 38.6%
active: ACHN renal -8.12% | CCRF-CEM leukemia 6.98%

Cc1ccc(C(=O)O)c(N)c1C
inactive: SK-MEL-2 melanoma 89.3% | SN12C renal 106% | UO-31 renal 57.6% | TK-10 renal 122% | ACHN renal 103% | CAKI-1 renal 92.6% | A498 renal 108% | CCRF-CEM leukemia 93.4% | MOLT-4 leukemia 93.6%

CC(C)C(C)C(N)C(=O)O (stereo not given)
inactive: SK-MEL-2 melanoma 101% | SN12C renal 106% | UO-31 renal 85.6% | TK-10 renal 95.4% | ACHN renal 99% | CAKI-1 renal 99% | A498 renal 109% | CCRF-CEM leukemia 95.1% | MOLT-4 leukemia 93%

COc1cc(CSc2nc3ccc(Cl)cc3c(=O)n2Cc2ccccc2)cc(OC)c1OC
inactive: SK-MEL-2 melanoma 21.4% | SN12C renal 38.6% | UO-31 renal 27.1% | TK-10 renal 73.6% | ACHN renal 40.3% | CAKI-1 renal 26.7% | A498 renal 24% | CCRF-CEM leukemia 28.5% | MOLT-4 leukemia 29.4%

COCCNCC(O)Cn1c2ccc(Cl)cc2c2cc(Cl)ccc21 (stereo not given)
active: SK-MEL-2 melanoma -79.4% | SN12C renal -91.9% | UO-31 renal -20% | CAKI-1 renal 8.86% | CCRF-CEM leukemia -23.2% | MOLT-4 leukemia 4.5%
inactive: TK-10 renal 58.6% | ACHN renal 10.5% | A498 renal 62.6%

COc1cc2ccnc(C=O)c2cc1OC
active: CCRF-CEM leukemia -3.23%
inactive: SK-MEL-2 melanoma 83.2% | SN12C renal 77.8% | UO-31 renal 13.8% | TK-10 renal 50.4% | ACHN renal 51.2% | CAKI-1 renal 47.5% | A498 renal 111% | MOLT-4 leukemia 29.7%

COc1cc(-c2nc3ccccc3[nH]2)ccc1OCC(=O)N=Nc1c(O)[nH]c2ccccc12
inactive: SK-MEL-2 melanoma 103% | SN12C renal 83.2% | UO-31 renal 89.3% | TK-10 renal 136% | ACHN renal 101% | CAKI-1 renal 94.2% | A498 renal 95.2% | MOLT-4 leukemia 65.9%
active: CCRF-CEM leukemia -25.3%

COc1ccc(Cn2cc3c(c2-c2ccccc2)CC(C)(C)c2cnoc2-3)cc1
inactive: SK-MEL-2 melanoma 53% | SN12C renal 50.6% | UO-31 renal 43.9% | TK-10 renal 75% | ACHN renal 53.9% | A498 renal 49.4% | CCRF-CEM leukemia 22.7% | MOLT-4 leukemia 40%
active: CAKI-1 renal 6.85%

CCCCCCCCCCCCCCCCn1cc[n+](C)c1
active: SK-MEL-2 melanoma -64.5% | SN12C renal -94.6% | UO-31 renal -85.9% | TK-10 renal -80.4% | ACHN renal -0.6% | CAKI-1 renal -83.5% | A498 renal -65.3%
inactive: CCRF-CEM leukemia 33.6% | MOLT-4 leukemia 17.2%

Cc1cc(Cl)ccc1Nc1nc(C(F)(F)F)ccc1C(=O)N/N=C/c1ccccc1Cl
inactive: SK-MEL-2 melanoma 19.2% | SN12C renal 19.6% | TK-10 renal 19% | ACHN renal 16% | A498 renal 21.8% | CCRF-CEM leukemia 14.7% | MOLT-4 leukemia 41.2%
active: UO-31 renal 7.23% | CAKI-1 renal 5.28%

N=C(N)c1ccc(-c2ccc(-c3ccccc3)s2)cc1F
active: SK-MEL-2 melanoma -83.8% | SN12C renal -83.6% | UO-31 renal -91.2% | TK-10 renal -95% | ACHN renal -98.3% | CAKI-1 renal -81.3% | A498 renal -88.6% | CCRF-CEM leukemia -60.9% | MOLT-4 leukemia -75.5%

C/C=C\COc1cc(C)c(Cl)cc1Cl
inactive: SK-MEL-2 melanoma 120% | SN12C renal 94.7% | UO-31 renal 84.8% | TK-10 renal 125% | ACHN renal 128% | CAKI-1 renal 98.8% | A498 renal 101% | CCRF-CEM leukemia 95% | MOLT-4 leukemia 108%

Cc1ccc(/C=C2\CN(Cc3cn(CCNc4ccnc5cc(Cl)ccc45)nn3)C/C(=C\c3ccc(C)cc3)C2=O)cc1
inactive: TK-10 renal 29.9% | CCRF-CEM leukemia 11.7%
active: SK-MEL-2 melanoma -27.5% | SN12C renal -63.4% | UO-31 renal -78.8% | ACHN renal -16.9% | CAKI-1 renal -13.6% | A498 renal -81.1% | MOLT-4 leukemia -10.4%

COc1cccc(C(=O)NNc2nc(N3CCOCC3)nc(N3CCN(C(c4ccccc4)c4ccccc4)CC3)n2)c1
inactive: SK-MEL-2 melanoma 85.3% | SN12C renal 75.3% | UO-31 renal 39.7% | TK-10 renal 86.7% | ACHN renal 76.3% | CAKI-1 renal 44.7% | A498 renal 51.3% | CCRF-CEM leukemia 85.1% | MOLT-4 leukemia 63.2%

COc1cccc(C2(C)Nc3ccccc3-c3nc4ccccc4n32)c1 (stereo not given)
inactive: SK-MEL-2 melanoma 105% | SN12C renal 100% | UO-31 renal 94.2% | TK-10 renal 106% | ACHN renal 102% | CAKI-1 renal 99.8% | A498 renal 95.6% | CCRF-CEM leukemia 99.1% | MOLT-4 leukemia 84.5%

Cc1[nH]nc2c(=S)[nH]c(=O)[nH]c12
inactive: SK-MEL-2 melanoma 109% | SN12C renal 105% | UO-31 renal 93.4% | TK-10 renal 108% | ACHN renal 104% | CAKI-1 renal 101% | A498 renal 100% | CCRF-CEM leukemia 97.8% | MOLT-4 leukemia 105%

Cc1ccc2nc(-c3ccc(OCC(=O)N=Nc4c(O)[nH]c5ccccc45)cc3)[nH]c2c1
active: CCRF-CEM leukemia 9.27%
inactive: SK-MEL-2 melanoma 104% | SN12C renal 57.3% | UO-31 renal 96.1% | TK-10 renal 103% | ACHN renal 95.6% | CAKI-1 renal 93.4% | A498 renal 93.2% | MOLT-4 leukemia 39.6%

COc1cc2nc(Sc3sc(N)nc3C)n(-c3ccc(Oc4ccccc4)cc3)c(=O)c2cc1OC
inactive: SK-MEL-2 melanoma 107% | SN12C renal 79.7% | UO-31 renal 76.1% | TK-10 renal 98.1% | ACHN renal 81.5% | CAKI-1 renal 94.1% | A498 renal 82.1% | CCRF-CEM leukemia 64.5% | MOLT-4 leukemia 54%

CC1=CSC2=NC(c3ccc(Cl)c(Cl)c3)=CC(c3ccc(Cl)cc3)N12 (stereo not given)
active: SK-MEL-2 melanoma -14.1% | UO-31 renal 7.9% | CAKI-1 renal 5.28% | A498 renal -12%
inactive: SN12C renal 13.7% | TK-10 renal 18.6% | ACHN renal 13.5% | CCRF-CEM leukemia 31.9% | MOLT-4 leukemia 35.2%

C[N+]1(CC2CO2)CCCCCC1 (stereo not given)
inactive: SK-MEL-2 melanoma 118% | SN12C renal 102% | UO-31 renal 93.4% | TK-10 renal 114% | ACHN renal 101% | CAKI-1 renal 100% | A498 renal 87.8% | CCRF-CEM leukemia 109% | MOLT-4 leukemia 112%

CCN1CCN(c2ccc(Nc3ncnc4c3nnn4CCc3cc(OC)cc(OC)c3)cc2)CC1
inactive: SK-MEL-2 melanoma 110% | SN12C renal 93.7% | UO-31 renal 81.3% | TK-10 renal 114% | ACHN renal 106% | CAKI-1 renal 102% | A498 renal 65.6% | CCRF-CEM leukemia 86.4% | MOLT-4 leukemia 88.9%

O=C(O)c1ccc(CNc2ccc(C(=O)CCl)cc2)cc1
inactive: SK-MEL-2 melanoma 96.6% | SN12C renal 99.3% | UO-31 renal 106% | TK-10 renal 104% | ACHN renal 99.3% | CAKI-1 renal 86.7% | A498 renal 61.4% | CCRF-CEM leukemia 48.7% | MOLT-4 leukemia 87.9%

O=C1/C(=C/c2ccc(O)cc2)CSc2ccc(Cl)cc21
inactive: SK-MEL-2 melanoma 97.8% | SN12C renal 81.5% | UO-31 renal 73.1% | TK-10 renal 103% | ACHN renal 88.9% | CAKI-1 renal 79.9% | A498 renal 99.5% | CCRF-CEM leukemia 12.4% | MOLT-4 leukemia 22.3%
